Results filed as inconclusive are left out. A number with no mark means an inactive call. Active and inactive are the calls of the source. Calls follow the shape of the dose curve; as a rule, active = well fitted inhibition curve with a large enough effect; inconclusive = small, poorly fitted or top-dose-only effect; inactive = flat fitted curve, though single readings scatter.
These molecules were tested against Glutathione peroxidase 1 (Homo sapiens) (UniProt P07203) (assay: Primary qHTS Assay for Inhibitors of Recombinant Selenoprotein Glutathione Peroxidase 1 (GPX1) (AID 1845191; also: nearly all actives have a fitted effect of over 65% in size)). Conditions: recombinant GPX1, GR-coupled NADPH fluorescence, 15 min; series mostly up to 48.8 µM; activity, negative = inhibition: at the top concentration.
Chain of Glutathione peroxidase 1 (Homo sapiens) (P07203 whole entry, looked up): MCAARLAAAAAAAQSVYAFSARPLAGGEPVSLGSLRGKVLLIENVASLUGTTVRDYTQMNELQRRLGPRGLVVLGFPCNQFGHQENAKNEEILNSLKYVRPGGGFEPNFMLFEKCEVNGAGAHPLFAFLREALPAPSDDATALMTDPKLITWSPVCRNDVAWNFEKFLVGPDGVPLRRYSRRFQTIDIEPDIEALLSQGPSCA
Source text: Assay Provider: Elias S.J. Arner MD PhD.
Department of Medical Biochemistry and Biophysics
Karolinska Institutet, Solna, Stockholm, Sweden
Selenoprotein glutathione peroxidases (GPX), like the ubiquitously expressed GPX1 and the ferroptosis modulator GPX4, enact their antioxidant activities by reducing hydroperoxides using glutathione. […] GPX1 and GPX4 inhibitors have thus shown promise as anti-cancer agents. Existing inhibitors are often promiscuous, or modulate GPX activity only indirectly, so novel direct inhibitors identified through screening against GPX1 and GPX4 could be valuable. Here, we developed optimized glutathione reductase (GR)-coupled GPX assays for the biochemical high-throughput screen (HTS) of almost 12,000 compounds with known mechanisms of action. Initial hits were triaged using a GR counter-screen, assessed for isoform specificity using a separate GPX2 assay, and were assessed for general selenocysteine-targeting activity using a thioredoxin reductase (TXNRD1) assay. With this suite of assays, we identified novel GPX1/GPX2- and GPX4-specific inhibitors and can here present a validated pipeline for future discovery research for selenoprotein-targeting agents.
SEQUENCE No. (e.g., 1, 2, 3, etc.); […] (e.g., Cells, Incubation, Reagent, etc.); VALUE; DESCRIPTION.
1; Reagent 1; 3 uL; GPx1 enzyme or no enzyme control in 1536-well, black, solid Greiner assay plate.
2; Compound; 25 nL; Kalypsis pin tool (Wako USA) equipped with a 1536-well pin head.
3; Incubation; 30 min; room temperature.
4; Reagent 2; 1 uL; 10 nM GPX1, 1 mM GSH, 0.5 mM CHP, 0.5 mM NADPH, 100 nM GR, 0.01% BSA substrate
5; Detection; Fluorescence; ViewLux microplate reader, excitation 340 nm and emission 450 nm.
6; Incubation; 15 min; room temperature.
7; Detection; Fluorescence; ViewLux microplate reader, excitation 340 nm and emission 450 nm.
NOTES (numbers refer to Sequence numbers above)
1. 3 uL of 16.66 nM GPX1 and 0.016% BSA in assay buffer (50 mM Tris-HCl, 2 mM EDTA (pH 7.5), 150 mM NaCl) was added to columns 3-48 of 1536-well assay plates using a BioRAPTR Flying Reagent Dispenser (Let's Go Robotics (LGR), Carlsbad, CA). A no-enzyme control (0.01% BSA in TES assay buffer) was added to columns 1-2.
2. 25 nL of test compounds and DMSO controls were added to each well with a pin tool (Kalypsys).
3. The assay plates were incubated for 30 minutes at room temperature.
4. 1 uL of master mix (500 nM glutathione reductase (GR), 5 mM reduced glutathione (GSH), 2.5 mM NADPH in assay buffer) was added. 1 uL of cumene hydroperoxide (CHP) ([2.5 mM] in 50% EtOH) was then added within 5 minutes to initiate the reaction. Final concentrations were: 10 nM GPX1, 1 mM GSH, 0.5 mM CHP, 0.5 mM NADPH, 100 nM GR, 0.01% BSA.
5. Initial fluorescence readout (t=0) at 340/450 nm was measured using a ViewLux multimodal detector (PerkinElmer, Waltham, MA).
7. Endpoint fluorescence readout (t=15) at 340/450 nm was measured 15 min after room temperature incubation.
% is scaled to controls: 0 for no effect and ±100 for the full control effect.

Structure (SMILES)	activity, negative = inhibition	outcome	Potency
CC(=O)O[C@H]1CC[C@H]2[C@@H]3CCC4=CC(=O)CCC4=C3C=C[C@]12C	-22.6%	–	–
Cn1ncnc1COc1nn2c(-c3c(F)cccc3F)nnc2cc1C1CCC1	-7.88%	–	–
CCn1cnc2c(Nc3cccc(Cl)c3)nc(N[C@@H]3CCCC[C@@H]3N)nc21	–	inactive	–
O=C(C[C@@H]1NCCC[C@H]1O)Cn1cnc2cc(Br)c(Cl)cc2c1=O	-2.94%	–	–
CN1C2CCC1CC(OC(c1ccccc1)c1ccccc1N)C2 (stereo not given)	–	inactive	–
C[C@H](NC(=O)Cc1cc(F)cc(F)c1)C(=O)N[C@@H]1N=C(c2ccccc2)c2ccccc2N(C)C1=O	-8.95%	–	–
[Cl-].[Cl][Pt].[NH2-].[NH2-].c1ccncc1	–	inactive	–
CC1CCC(C(C)C)C(OC(=O)c2ccccc2N)C1 (stereo not given)	–	inactive	–
CN[C@H]1[C@H](O)[C@H](O[C@@H]2[C@@H](O)[C@H](O[C@H]3O[C@H]([C@H](C)O)[C@@H](O)[C@H](O)[C@H]3N)[C@@H](N)C[C@H]2N)OC[C@@]1(C)O	-3.82%	–	–
CCN1C[C@]2(OC(=O)c3ccccc3NC(C)=O)CC[C@H](OC)[C@@]34[C@@H]2C[C@@H]([C@@H]13)[C@@]1(O)C[C@H](OC)[C@H]2C[C@@H]4[C@]1(O)[C@H]2OC	2.69%	–	–
O=[N+]([O-])c1cc(O)c(O)c([N+](=O)[O-])c1	–	inactive	–
CCCC[N+]1(C)C2CC(OC(=O)[C@H](CO)c3ccccc3)CC1C1OC12 (stereo not given in full)	–	inactive	–
COc1cc2c(cc1OC)[C@@]13CCN4CC5=CCO[C@H]6CC(=O)N2[C@H]1[C@H]6[C@H]5C[C@H]43	–	–	inactive
Clc1cc(I)cc(Cl)c1NC1=NCCN1	-20.8%	–	–
NC(=O)c1ccc(OCC(O)CN2CC=C(c3ccc(F)cc3)CC2)cc1 (stereo not given)	0.515%	–	–
O=[N+]([O-])c1ccccc1	4.93%	–	–
C[N+]1(C)C2CCC1CC(OC(=O)c1c[nH]c3ccccc13)C2 (stereo not given)	–	inactive	–
CC1=CC2/C=C(\C)CCC(O)C3OC(C)(C)OC3CC(=O)OC23C(=O)NC(CC(C)C)C3C1C (stereo not given)	–	inactive [at 27.7 µM]	–
CC12CCC3C(CCC4(O)CC(O)CCC34C=O)C1(O)CCC2C1=CC(=O)OC1 (stereo not given)	–	inactive	–
CCC1(C)CC(=O)NC(=O)C1	-5.57% [at 98.3 µM]	–	–

Structure (SMILES)	activity, negative = inhibition	outcome	Potency
C/C(=C\c1csc(C)n1)[C@@H]1C[C@@H]2O[C@]2(C)CCC[C@H](C)[C@H](O)[C@@H](C)C(=O)C(C)(C)[C@@H](O)CC(=O)O1	–	–	inactive
CN1[C@H]2C[C@H](OC(=O)[C@H](CO)c3ccccc3)C[C@@H]1[C@@H](O)C2	–	inactive	–
Cc1cccc(NC(=O)N[C@@H]2N=C(c3ccccc3)c3ccccc3N(C)C2=O)c1	-20.5%	–	–
CCC(=O)O[C@@](Cc1ccccc1)(c1ccccc1)[C@@H](C)CN(C)C	–	inactive	–
CN1CCC(c2c[nH]c3ccc(O)cc23)CC1	–	inactive	–
CCCn1c(=O)c2[nH]c(C3CCCC3)nc2n(CCCOC(=O)c2ccc(S(=O)(=O)F)cc2)c1=O	-7.97%	–	–
CC(CCc1ccc(O)cc1)O[C@@H]1O[C@H](CO[C@H]2OC[C@](O)(CO)[C@H]2O)[C@@H](O)[C@H](O)[C@H]1O (stereo not given in full)	1.1% [at 27.7 µM]	–	–
N=C(N)c1ccc(CS(=O)(=O)F)cc1	–	inactive	–
CCCCCOc1cc2c(cc1-c1cc(/C=C/C(=O)O)ccc1O)C(C)(C)CCC2(C)C	–	inactive	–
N[C@@]1(C(=O)O)CC[C@@H](C(=O)O)C1	-21.2%	–	–
COc1cc(C)[nH]c(=O)c1CNC(=O)c1c(C)n([C@H](C)C2CCOCC2)c2ccccc12	–	–	inactive
COC(=O)C1(C)CCC(=O)C2(C)c3c(O)cc(C(C)C)cc3C(O)C(OC(C)=O)C12 (stereo not given)	-18% [at 27.7 µM]	–	–
C[N+]1(C)CCCCC1COC(=O)C(O)(c1ccccc1)c1ccccc1 (stereo not given)	-7.1%	–	–
CCCCC[C@@H](O)C1C(=O)OC(C)[C@H](O)/C=C/C=C/C=C/C=C/C=C(\C)C(O)C(O)C(O)C[C@H](O)C[C@H](O)C[C@H](O)C[C@H](O)C[C@@H]1O (stereo not given in full)	–	inactive	–
CC(N)Cc1c[nH]c2ccc(O)cc12 (stereo not given)	-11%	–	–
O=C(NCNC(=O)NC1C(=O)NC(=O)N1CO)NC1C(=O)NC(=O)N1CO (stereo not given)	0.174%	–	–
O=C1OC2(c3cc(Br)c(O)cc3Oc3c2cc(Br)c(O)[c]3[Hg])c2ccccc21 (stereo not given)	-25.8%	–	–
C[C@@H]1O[C@@H](O[C@H]2C[C@@H](O)[C@]3(CO)[C@@H]4C(CC[C@]3(O)C2)[C@@]2(O)CC[C@H]([C@@H]3COC(=O)C3)[C@@]2(C)C[C@H]4O)[C@H](O)[C@H](O)[C@H]1O (stereo not given in full)	-2.17%	–	–
NNC(=O)c1ccc(O)cc1	-2.78%	–	–
OC1CCCCC1N1CCC(c2ccccc2)CC1 (stereo not given)	-12.4%	–	–

Reference: PubChem BioAssay (NCATS)
